The target in the assay is AMP-activated protein kinase, AMPK (Homo sapiens) (UniProt P54646+O43741+P54619+Q9UGJ0+Q9Y478+Q13131+Q9UGI9). Put plainly: AMP-dependent Kinase enzyme assay. An in vitro enzyme assay that detects ADP turnover that is directly proportional to AMPK activity. This uses naive AMPK that is activated during the assay with MK-8722. The class given is functional. On the set-up: scale not given: direction of the effect not stated beside the values. The settings on record: 30 µM.
As to `CNC(=O)Cc1ccc(NC(=O)NCc2nc(C)sc2C)cc1`, the Percent Effect came to 0.571%.

On to `COc1cc(N(C)Cc2cc(C(C)(C)C)n[nH]2)ncn1`, for which the Percent Effect is -15.7%.

Take `Cc1cc(C)n(CC(C)NC(=O)C2(c3ccccc3F)CC2)n1` (stereo not given): the Percent Effect is -3.82%.

On to `CCC(c1ccc(F)cc1)S(=O)(=O)CCO` (stereo not given), for which the Percent Effect stood at 0.117%.

Take `Cc1noc(C(C)N2CCC(c3nc4ccccc4[nH]3)CC2)n1` (stereo not given): the Percent Effect amounted to 1.83%.

Take `CN(Cc1ccncc1)Cc1cnn(-c2ccc(F)cc2)c1`: the Percent Effect was 11.6%.

`CCOC(=O)CC1(Nc2nc(C)nc3c2cnn3C)CCCCC1`: the Percent Effect was determined as 14.9%.

For `Cc1csc(CCNC(=O)N2CCC(n3cccc3)CC2)n1`, the Percent Effect was -3.41%.

For `O=C(Cc1c[nH]c(=O)[nH]c1=O)N1CCCCC1CCc1ccccc1` (stereo not given), the Percent Effect is -1.5%.

As for `CC(C)n1cc(CN(Cc2ccsc2)CC2CCCO2)cn1` (stereo not given), the Percent Effect is 5.12%.

Consider `CCN(CCNC(=O)Nc1nnc(C)s1)C(=O)OC(C)(C)C`, for which the Percent Effect is -0.666%.

Regarding `COc1cccc(S(=O)(=O)N2CCCCC2CCN2CCCC2=O)c1` (stereo not given), the Percent Effect was determined as 5.93%.

With `CC(C(=O)NC1(C#N)CCCCC1)N1CCc2c(ncn2C)C1` (stereo not given), the Percent Effect is -9.22%.

As to `Cc1ccsc1C(CNC(=O)c1cc(=O)c2ccccc2[nH]1)N(C)C` (stereo not given), the Percent Effect came to 13.7%.

Turning to `COc1cccc(C)c1C(=O)N1CCc2ncnc(NCCO)c2CC1`, the Percent Effect was -1.45%.

For `Cc1ccccc1C(NC(=O)CCCS(C)(=O)=O)C(C)(C)C` (stereo not given), the Percent Effect was 7.1%.

Consider `CC(C)c1ccccc1NC(=O)N1C[C@@H]2CC[C@H](C1)N(C)C2=O`, for which the Percent Effect was -7.67%.

For `O=C(c1cnc2c(c1)CCC2)N1CCCC(CO)(CC2CC2)C1` (stereo not given), the Percent Effect stood at 3.82%.

As for `Cn1cccc1C1CCCN1Cc1noc(C(C)(C)C)n1` (stereo not given), the Percent Effect is -15%.

Turning to `CC1(c2ncc(CN3CCOCC3)cn2)CCCCO1` (stereo not given), the Percent Effect amounted to 9.84%.

Values taken from ChEMBL document CHEMBL3988442, “University of Dundee, Small-Polar-MMV Screening Library” (2021).
